# Source: the supplement of paper PMC9402605
# ± gives the standard deviation of the averaged measurements.
# Test system: Caenorhabditis elegans N2
# Assay: egg-laying rate relative to DMSO control (M9 buffer background) (fraction of control); higher = more egg-laying
# Conditions: 60 µM, 1 h
# Experimental: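 About 20 young-adult wild-type C. elegans (N2) per well in 96-well plates were exposed to 60 uM compound for 1 h at room temperature, either in M9 buffer (to find stimulators) or in 12.3 mM serotonin + 7.7 mM nicotine (NS, to find inhibitors). Eggs per worm per hour were counted by automated imaging and normalised to the mean of proximal DMSO control wells. Values average the primary screen and two retests of the worm-active (wactive) Egl modulators.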
row,SMILES,egg-laying rate
1,CCOc1ccc(/C=C/[N+](=O)[O-])cc1 [wact-385],0.274 ± 0.14
